Cycloheximide cs = counter-screen for Shiga toxin inhibitors: cycloheximide protein synthesis inhibition | cell reporter, cycloheximide protein synthesis inhibition counterscreen | max response, % | 12% of 300,000 active | AID 2314; in the data active = max response mostly above about 13%, no sharp cut-off; inactive = mostly below about 14%; also: read at 38.3 µM for the half of the compounds with a filed dose; 0% is about no effect
Sm TGR block = blocks Schistosoma mansoni thioredoxin glutathione reductase; Q962Y6; purified TGR, DTNB reduction, TNB absorbance 405 nm; Potency, µM (titrated, usually from 114 µM), for inactives: top-dose activity change, negative = inhibition, hits mostly inhibitors; 3% of 360,000 active; AID 485364; also: potency is read from the fitted curve at half-maximal effect; % is scaled to controls: 0 for no effect and ±100 for the full control effect; nearly all actives have a fitted effect of over 60% in size
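First, TGR (20 nM dispensed) and NADPH were mixed with compound. Second, a 15 min room-temperature incubation followed. Third, further NADPH and then DTNB were added to start the reaction. Finally, TNB absorbance was monitored kinetically.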
Shiga inhibitor = inhibitors of Shiga toxin in Vero cells | Vero cells, Shiga toxin protein synthesis inhibition reporter | inhibition, % at 38.7 µM | 9.2% of 290,000 active | AID 2315; in the data active = inhibition mostly above about 28%, no sharp cut-off; inactive = mostly below about 43%; also: 0% is about no effect
NS1 inh = influenza NS1 inhibition. 0.4% of 270,000 active. Potency, µM (doses to about 46.1 µM), inactives show at the top dose activity, positive = more growth; calls by dose curve; also: potency is read from the fitted curve at half-maximal effect; actives are rising curves; nearly all actives have a fitted effect of over 50% in size
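Compounds were scored for reversing the slow growth caused by influenza A NS1 in S. cerevisiae, measured by optical density at 600 nm. Assay medium contained 2% galactose at pH 6.0; NS1-free yeast of the same strain were the positive control.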
Pf growth 48h = P. falciparum growth inhibition at 48 hours (one generation); P. falciparum luciferase growth in erythrocytes, 48 h; Potency, µM (doses to about 28.7 µM), inactives show top-dose activity change, negative = inhibition, usual class: inhibitors; 5.9% of 310,000 active; AID 504832; also: potency is read from the fitted curve at half-maximal effect; % is scaled to controls: 0 for no effect and ±100 for the full control effect
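Growth was read as firefly luciferase luminescence after a 48 h, 37 C, 5% CO2 exposure of compounds to reporter-bearing P. falciparum cultures (0.1% parasitemia, 2% hematocrit final) in Albumax-supplemented RPMI 1640.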
Pf growth 96h = P. falciparum growth inhibition at 96 hours; P. falciparum luciferase reporter growth, 96 h; Potency, µM (doses to about 28.7 µM), for the others: top-dose activity change, negative = inhibition, actives largely listed as inhibitors; 6.9% of 320,000 active; also: potency is read from the fitted curve at half-maximal effect; % is scaled to controls: 0 for no effect and ±100 for the full control effect
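P. falciparum expressing integrated firefly luciferase grown in erythrocytes (2% hematocrit, 0.05% parasitemia final) with compounds for 96 hours at 37 C, 5% CO2. Growth inhibition read as loss of luminescence after adding luciferase detection reagent.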
An asterisk follows results filed as active; ! = not active in a repeat. Sampled rows, rich in hits. Any-hit rate of the full collection: about 21%. Unless noted, calls follow the shape of the dose curve; as a rule, active = well fitted curve in the direction sought with a large enough effect; inconclusive = small, poorly fitted or top-dose-only effect, or another doubt; inactive = no such curve, though single readings can be large; an effect the other way counts as inactive or inconclusive.

For CCCCCCC(=O)N(O)C1CC(=O)N(c2ccc(F)cc2)C1=O (centres undefined) the results were Cycloheximide cs 8.1, Sm TGR block 0.631µM*, Shiga inhibitor 7.9, NS1 inh -84.3%, Pf growth 48h 4.65µM* and Pf growth 96h 9.28µM*.
For COc1ccc(C2CC(=O)c3cc(-c4nc(-c5cccc([N+](=O)[O-])c5)cs4)c(=O)n(-c4ccccc4N)c3C2)cc1 (centres undefined) the results were Sm TGR block -3.5%.
`CCCCn1c(SCC(=O)OCC)nc2c(sc(=S)n2-c2ccccc2OC)c1=O` gave Cycloheximide cs -1.1, Sm TGR block 4.1%, Shiga inhibitor -3.2, NS1 inh 13.0%, Pf growth 48h inconclusive and Pf growth 96h 20.1%.
Cc1ccccc1Cn1c(=O)n(Cc2ccc(Cl)cc2)c(=O)c2cccnc21 was read as Sm TGR block 2.0%.
For CCC[C@H](NC(=O)[C@H](Cc1ccc(O[S+](=O)([O-])O)cc1)NC(=O)OC(C)(C)C)C(=O)NCC(=O)N[C@@H](Cc1c[nH]c2ccccc12)C(=O)N[C@@H](CCC)C(=O)N[C@@H](CC(=O)OCCc1ccccc1)C(=O)O the results were Cycloheximide cs -7.0 and Shiga inhibitor -9.5.
CSc1nc(N2CCN(C)CC2)c2ccccc2n1 was read as Cycloheximide cs -2.1, Sm TGR block inconclusive, Shiga inhibitor -3.1, NS1 inh 1.7%, Pf growth 48h -9.7% and Pf growth 96h 14.7µM*.
`O=C(CNC(=O)c1ccccc1O)N/N=C/c1cc(Br)ccc1OC(=O)/C=C/c1ccco1` gave Cycloheximide cs 6.1, Sm TGR block inconclusive, Shiga inhibitor 25.8, Pf growth 48h inconclusive and Pf growth 96h 8.28µM*.
O=C(Nc1ccc(NC(=O)C2CC2)nc1)c1cccc(F)c1 was read as Cycloheximide cs 46.9*, Sm TGR block -2.6%, Shiga inhibitor 58.7*, NS1 inh -4.1%, Pf growth 48h 35.0% and Pf growth 96h -3.1%.
`CCc1ccc(OCCCSc2nc(-c3ccc(C(C)(C)C)cc3)nc3cc(=O)[nH]n23)cc1` gave Sm TGR block 2.6%.
Cc1ccc(N(CC(=O)N2CC(=O)Nc3ccccc32)S(=O)(=O)c2ccc3c(c2)OCCO3)cc1 was read as Cycloheximide cs -0.6, Sm TGR block -15.6%, Shiga inhibitor -3.3, NS1 inh 4.7%, Pf growth 48h 11.7µM* and Pf growth 96h inconclusive.
`c1ccc(OCc2nc(-c3ccncc3)no2)cc1` gave Cycloheximide cs 49.6*, Sm TGR block 10.0%, Shiga inhibitor 109.9*, NS1 inh -0.3%, Pf growth 48h 70.2% and Pf growth 96h 11.7µM*.
For CCCOc1ccc(Oc2nc(NC)nc(N3CCOCC3)n2)nn1 the results were Sm TGR block -0.6%.
O=S(=O)(/N=C/c1c(O)ccc2ccccc12)c1ccccc1 was read as Cycloheximide cs 11.1*, Sm TGR block 39.8µM*, Shiga inhibitor 18.2, NS1 inh 3.5%, Pf growth 48h 0.0% and Pf growth 96h 0.0%.
`COc1ccc(OCC(=O)NC2CCCCCCC2)cc1` gave Cycloheximide cs 26.6*, Sm TGR block -1.4%, Shiga inhibitor 41.8*, NS1 inh -15.1%, Pf growth 48h 43.3% and Pf growth 96h -3.6%.
For COC(=O)C1=C(c2ccccc2OCc2ccccc2)C[C@@H]2CC[C@H]1N2C(=O)NCCOc1ccccc1 the results were Sm TGR block -2.2%, Pf growth 48h 11.7µM* and Pf growth 96h inconclusive.
For CCn1cc(/C=C/C(=O)c2ccc(O)cc2)c(C)n1 the results were Cycloheximide cs 12.9*, Sm TGR block 0.0%, Shiga inhibitor 15.2, NS1 inh 5.4%, Pf growth 48h 38.4% and Pf growth 96h 140.5%.
`NC(=S)NN=C1C2CC3CC(C2)CC1C3` gave Cycloheximide cs 11.0, Sm TGR block -7.3%, Shiga inhibitor 0.7, Pf growth 48h inconclusive and Pf growth 96h inconclusive.
Screening O=C(CCc1ccc(S(=O)(=O)NC2CCCCC2)cc1)NCc1ccccn1 returned Cycloheximide cs 44.3*, Sm TGR block 35.5µM*, Shiga inhibitor 97.6*, NS1 inh 6.1%, Pf growth 48h 29.2% and Pf growth 96h -13.9%.
For O=C(NCc1ccccc1)c1ccc(OC2CSC2)cc1 the results were Cycloheximide cs 11.9*, Sm TGR block -2.7%, Shiga inhibitor 15.5, NS1 inh -1.8%, Pf growth 48h 14.0% and Pf growth 96h 71.8%.
Screening Fc1ccccc1/C=N/Nc1nn[nH]n1 returned Cycloheximide cs 1.3, Sm TGR block -3.6%, Shiga inhibitor -12.7, NS1 inh 2.6% and Pf growth 96h 96.7%.
For Cc1ccc(NC(=O)c2cccc(S(=O)(=O)N3CCCC3)c2)nc1 the results were Sm TGR block -1.1%, Pf growth 48h 36.0% and Pf growth 96h 32.9%.
For COc1ccc2c(c1OC)C(=O)O[C@H]2[C@@H]1c2cc3c(cc2CCN1C)OCO3 the results were Sm TGR block -8.8%, Pf growth 48h -20.8% and Pf growth 96h 15.1µM*!.
For O=C(OCc1nnc(-c2ccccc2)o1)c1ccc(-n2cnnn2)cc1 the results were Sm TGR block -6.7%, Pf growth 48h 13.6% and Pf growth 96h 25.7%.
`Cc1c(/C(O)=C2\C(=O)C(=O)N(CCN(C)C)C2c2ccccc2)cnn1-c1ccccc1` (centres undefined) gave Cycloheximide cs 49.9*, Sm TGR block 12.6µM*, Shiga inhibitor 110.9*, NS1 inh 5.6%, Pf growth 48h 131.0% and Pf growth 96h 201.9%.
For CCCCNc1c(-c2ccc(OC)c(Sc3ccc(OC)cc3)c2)nc2ccccn12 the results were Sm TGR block 0.0%, Pf growth 48h inconclusive and Pf growth 96h inconclusive.
`Cc1ccc2[nH]c3c(=O)n(CCN4CCOCC4)cnc3c2c1` gave Cycloheximide cs 38.8*, Sm TGR block -9.2%, Shiga inhibitor 60.6*, NS1 inh 3.9%, Pf growth 48h 68.3% and Pf growth 96h 57.3%.
`CC1CN=C(Nc2cccc(S(=O)(=O)N(C)C)c2)S1` (centres undefined) gave Cycloheximide cs 6.3, Sm TGR block -3.7%, Shiga inhibitor 5.4, Pf growth 48h -16.2% and Pf growth 96h 19.2%.

Screens as filed in PubChem BioAssay.
